Consider 25 compounds from PubChem BioAssay (NCATS).

Structures are written as SMILES. Where “and” joins values, the source holds several entries; their conditions need not be identical. Identical values can stand only once. Inconclusive results are not listed. Some compounds were tested as several samples or in several runs, with calls that do not always agree. Calls of active or inactive are those of the source. The call rests on the fitted dose curve; in most records, active means well fitted curve in the direction sought with a large enough effect; inconclusive means small, poorly fitted or top-dose-only effect, or another doubt; inactive means no such curve, though single readings can be large; an effect the other way counts as inactive or inconclusive.

Assay [1] has as its target Cytochrome P450 2C9 (Homo sapiens) (UniProt P11712). The assay is described as follows: qHTS Assay for Inhibitors and Substrates of Cytochrome P450 2C9 (AID 883). Further: nearly all actives have a fitted effect of over 60% in size. Further: potency means the concentration at half of the fitted maximal effect. On activity change, negative = inhibition: on the % scale 0 is the no-effect control and ±100 the full control effect. The method in brief:
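Luminescent read-out of deoxyluciferin hydroxylation, normalized to 57uM sulphaphenazole (AC100). Reaction: 10nM enzyme, 100uM Luciferin-H (equal to KM), 25mM KPO4, 10 min compound preincubation, then 60 min with NADPH regeneration, both at 37C.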
(In general: Quantitative high-throughput screening tests each substance at several concentrations.)

In assay [2] the target is Cytochrome P450 3A4 (Homo sapiens) (UniProt P08684). The assay is described as follows: qHTS Assay for Inhibitors and Substrates of Cytochrome P450 3A4 (AID 884). Further: nearly all actives have a fitted effect of over 50% in size. Further: potency means the concentration at half of the fitted maximal effect. On activity change, negative = inhibition: series mostly up to about 57 µM; on the % scale 0 is the no-effect control and ±100 the full control effect. The method in brief:
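Luminescent readout of luciferin produced by CYP3A4 (20 nM) dealkylation of Luciferin-PPXE, 25 uM (its KM). NADPH-driven reaction ran 60 min at RT after 10 min compound preincubation; data scaled to 57 uM ketoconazole as 100% inhibition.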

In assay [3] the target is Cytochrome P450 2D6 (Homo sapiens) (UniProt P10635). The assay is described as follows: qHTS Assay for Inhibitors and Substrates of Cytochrome P450 2D6 (AID 891). Further: nearly all actives have a fitted effect of over 60% in size. Further: potency means the concentration at half of the fitted maximal effect.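 On activity change, negative = inhibition: luciferin methyl ether substrate demethylated by CYP2D6 with NADPH regeneration; on the % scale 0 is the no-effect control and ±100 the full control effect.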 The essentials:
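Luminescent read-out of luciferin formed by 5 nM human CYP2D6 demethylating 30 uM Luciferin-ME EGE (Km level) over 60 min at room temperature after NADPH regeneration addition. Data normalized to full inhibition by 1.43 uM quinidine.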

Assay [4] deals with Cytochrome P450 2C19 (Homo sapiens) (UniProt P33261). The assay is described as follows: qHTS Assay for Inhibitors and Substrates of Cytochrome P450 2C19 (AID 899). Further: nearly all actives have a fitted effect of over 60% in size. Further: potency means the concentration at half of the fitted maximal effect. The method in brief:
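Luminescence readout of luciferin formed from 10uM Luciferin-H EGE (KM level) by 5 nM CYP2C19 in 50mM KPO4. 60 min NADPH-driven reaction at 37C after 10 min compound preincubation; data scaled to 57uM ketoconazole inhibition.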

For assay [5], the target named is Cytochrome P450 3A4 (Homo sapiens) (UniProt P08684). The assay is described as follows: qHTS Assay for Activators of Cytochrome P450 3A4 (AID 885). Further: nearly all actives have a fitted effect of over 65% in size. The method in brief:
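Human CYP3A4 dealkylates Luciferin-PPXE to luciferin, which luciferase detection converts to light. Substrate was at its KM (25uM), buffer 200mM KPO4, reaction 60 min at RT.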

Sequence of Cytochrome P450 2C19 (Homo sapiens) (P33261 whole entry, looked up): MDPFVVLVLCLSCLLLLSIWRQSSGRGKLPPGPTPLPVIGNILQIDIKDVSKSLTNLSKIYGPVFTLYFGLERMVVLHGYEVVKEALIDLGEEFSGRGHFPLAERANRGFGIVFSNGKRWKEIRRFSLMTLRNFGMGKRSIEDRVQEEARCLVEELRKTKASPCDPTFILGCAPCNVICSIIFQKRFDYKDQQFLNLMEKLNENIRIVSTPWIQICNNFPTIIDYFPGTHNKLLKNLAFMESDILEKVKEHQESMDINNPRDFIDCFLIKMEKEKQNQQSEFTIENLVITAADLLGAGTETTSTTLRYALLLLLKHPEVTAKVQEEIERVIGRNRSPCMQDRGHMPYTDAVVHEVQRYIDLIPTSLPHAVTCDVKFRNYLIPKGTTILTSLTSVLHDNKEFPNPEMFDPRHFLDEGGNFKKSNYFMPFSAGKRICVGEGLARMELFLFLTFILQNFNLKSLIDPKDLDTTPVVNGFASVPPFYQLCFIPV
Sequence of Cytochrome P450 2D6 (Homo sapiens) (P10635 whole entry, looked up): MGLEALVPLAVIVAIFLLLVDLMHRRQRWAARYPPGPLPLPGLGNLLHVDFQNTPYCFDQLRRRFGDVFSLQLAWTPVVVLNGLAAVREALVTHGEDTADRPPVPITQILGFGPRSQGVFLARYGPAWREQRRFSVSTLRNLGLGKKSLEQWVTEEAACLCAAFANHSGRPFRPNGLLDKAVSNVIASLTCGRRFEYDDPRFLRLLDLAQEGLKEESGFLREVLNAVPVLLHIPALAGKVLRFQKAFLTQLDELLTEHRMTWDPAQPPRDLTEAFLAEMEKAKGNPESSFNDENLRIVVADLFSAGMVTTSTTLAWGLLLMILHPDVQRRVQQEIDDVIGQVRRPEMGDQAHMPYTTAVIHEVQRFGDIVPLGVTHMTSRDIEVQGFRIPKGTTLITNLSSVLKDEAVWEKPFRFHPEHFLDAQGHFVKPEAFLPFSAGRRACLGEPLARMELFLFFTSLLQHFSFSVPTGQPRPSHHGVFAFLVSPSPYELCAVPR
Sequence of Cytochrome P450 2C9 (Homo sapiens) (P11712 whole entry, looked up): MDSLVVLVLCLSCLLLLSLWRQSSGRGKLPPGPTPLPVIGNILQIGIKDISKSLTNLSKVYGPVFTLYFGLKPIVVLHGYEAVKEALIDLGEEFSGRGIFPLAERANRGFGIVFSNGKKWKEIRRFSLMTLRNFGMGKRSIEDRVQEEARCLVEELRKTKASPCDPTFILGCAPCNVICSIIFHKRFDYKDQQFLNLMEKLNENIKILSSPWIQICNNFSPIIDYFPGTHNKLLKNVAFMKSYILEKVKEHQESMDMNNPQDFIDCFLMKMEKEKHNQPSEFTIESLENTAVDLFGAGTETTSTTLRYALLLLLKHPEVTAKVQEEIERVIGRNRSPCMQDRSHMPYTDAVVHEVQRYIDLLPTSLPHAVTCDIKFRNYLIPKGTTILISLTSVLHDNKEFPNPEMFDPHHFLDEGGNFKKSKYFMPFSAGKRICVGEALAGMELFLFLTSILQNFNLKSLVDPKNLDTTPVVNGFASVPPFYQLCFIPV
Sequence of Cytochrome P450 3A4 (Homo sapiens) (P08684 whole entry, looked up): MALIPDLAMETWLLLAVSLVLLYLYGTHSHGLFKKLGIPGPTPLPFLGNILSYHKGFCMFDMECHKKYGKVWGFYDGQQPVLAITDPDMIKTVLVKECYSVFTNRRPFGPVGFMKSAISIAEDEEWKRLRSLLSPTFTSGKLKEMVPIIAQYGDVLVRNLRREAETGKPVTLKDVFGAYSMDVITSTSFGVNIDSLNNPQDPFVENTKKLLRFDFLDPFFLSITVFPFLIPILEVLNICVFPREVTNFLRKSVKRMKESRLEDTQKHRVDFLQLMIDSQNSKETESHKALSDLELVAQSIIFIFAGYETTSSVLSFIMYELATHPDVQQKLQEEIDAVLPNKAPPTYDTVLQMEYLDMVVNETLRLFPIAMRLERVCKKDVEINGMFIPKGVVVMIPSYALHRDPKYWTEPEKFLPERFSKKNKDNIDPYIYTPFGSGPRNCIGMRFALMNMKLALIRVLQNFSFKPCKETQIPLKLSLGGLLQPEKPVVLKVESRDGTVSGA

For `CCN1C(C)=C(C(=O)OC)C(c2ccccc2)N2C(=O)[C@@]3(C(=O)OC)O[C@@]12C1C(=O)N(C)C(=O)C13` (stereo not given in full), the Potency entry in assay [1], in assay [3] and in assay [4] was “inactive” each time. The activity change, negative = inhibition in assay [2] is -27.7% [at 11.4 µM] (inactive).

Regarding `CCOC(=O)OCC1OC(c2ccc(C(C)=O)cc2)C=CC1OC(=O)OCC` (stereo not given), the Potency result in assay [1], in assay [3] and in assay [4] was “inactive” in each case. For the same compound, the activity change, negative = inhibition in assay [2] is -24.1% [at 11.4 µM] (inactive).

`C=CCc1cccc(C2NC(C(=O)O)CCC2C)c1` (stereo not given): the Potency entry in assay [1], in assay [3] and in assay [4] was “inactive” in each case. Also, in assay [2], the activity change, negative = inhibition is -20.1% [at 11.4 µM] (inactive).

For the compound `CC(=O)c1ccc(C2C=CC(O)C(CO)O2)cc1` (stereo not given), the Potency entry in assay [1], in assay [3] and in assay [4] was “inactive” each time. Further, in assay [2], the activity change, negative = inhibition was -3.24% [at 11.4 µM] (inactive).

In the case of `CC(=O)OCC1OC(C#Cc2ccc(Cl)cc2)C=CC1OC(C)=O` (stereo not given), the Potency entry in assay [1] and in assay [3] was “inactive” throughout. In assay [2], the activity change, negative = inhibition was -14.6% [at 11.4 µM] (inactive) and -6.86% [at 11.4 µM] (inactive). Further, the Potency in assay [4] is 1 µM (active) and inactive.

For the compound `CC1(C)OC(C(O)(c2cc(F)c(F)c(F)c2)c2cc(F)c(F)c(F)c2)C(C(O)(c2cc(F)c(F)c(F)c2)c2cc(F)c(F)c(F)c2)O1` (stereo not given), the Potency entry in assay [1], in assay [3] and in assay [4] was “inactive” in each case. In assay [2], the activity change, negative = inhibition is -15% [at 11.4 µM] (inactive).

In the case of `CC1CCC2C(=O)N3CCCC3C(=O)N2C1c1ccc(Br)cc1` (stereo not given), the Potency in assay [1] was 631 nM (active) and inactive. Besides, the activity change, negative = inhibition in assay [2] is -43.7% [at 11.4 µM] (inactive) and -27.2% [at 11.4 µM] (inactive). Also, the Potency result in assay [3] and in assay [4] was “inactive” each time.

With `COC(=O)NC(c1ccc2ccccc2c1)C(C(C)=O)C(=O)OC` (stereo not given), the Potency entry in assay [1] and in assay [3] was “inactive” in each case. Also, the activity change, negative = inhibition in assay [2] was -19.4% [at 11.4 µM] (inactive). For the same compound, the Potency in assay [4] was 1.26 µM (active).

As for `CCCNC(=O)OC[C@@H]1O[C@H](CCO/N=C\c2ccc(C(=O)N3[C@H](c4ccc(C)cc4)[C@@H](C)CC[C@H]3C(=O)OC)cc2)C=C[C@@H]1Oc1ccc(OC)cc1`, the Potency in assay [1] was 3.98 µM (active). Moreover, the activity change, positive = activation in assay [5] is -51.6% [at 11.4 µM] (inactive).

Turning to `COc1ccc(-c2ccccc2C2NC(C(=O)O)CCC2C)cc1` (stereo not given), the Potency result in assay [1], in assay [3] and in assay [4] was “inactive” in each case. Besides, the activity change, positive = activation in assay [5] is -42% [at 11.4 µM] (inactive).

Take `CCCCCCC#CC1C=CC(OC(C)=O)C(COC(C)=O)O1` (stereo not given): the Potency entry in assay [1] is “inactive”. In addition, in assay [5], the activity change, positive = activation was -57.5% [at 11.4 µM] (inactive).

For `COC(=O)NC(c1ccco1)[C@]1(C(C)=O)CCCC1=O` (stereo not given in full), the Potency entry in assay [1], in assay [3] and in assay [4] was “inactive” each time. In addition, the activity change, positive = activation in assay [5] is -35.9% [at 11.4 µM] (inactive).

In the case of `COC(c1ccccc1Br)C(C)/C=C/CCO` (stereo not given), the Potency entry in assay [1] and in assay [3] was “inactive” throughout. In addition, the activity change, positive = activation in assay [5] is -47.9% [at 11.4 µM] (inactive). Moreover, the Potency in assay [4] was 1.58 µM (active).

For the compound `CC(C)=CCC/C(C)=C/C=C/C1=CC2(C)CC1(C)C(/C=C(\C)CCC=C(C)C)CC2=O` (stereo not given), the Potency entry in assay [1], in assay [3] and in assay [4] was “inactive” each time. Also, in assay [5], the activity change, positive = activation is -35% [at 11.4 µM] (inactive).

For the compound `CCOC(=O)[C@]1(C(NC(=O)OC)c2ccccc2)CCCC1=O` (stereo not given in full), the Potency entry in assay [1] and in assay [3] was “inactive” in each case. Also, the activity change, positive = activation in assay [5] is -34% [at 11.4 µM] (inactive). The Potency in assay [4] is 1.26 µM (active).

As for `Cc1ccc(S(=O)(=O)N[C@@H](CCc2ccccc2)CC(=O)C(C)(C)C)cc1`, the results for the Potency in assay [1], in assay [2] and in assay [4] were 3.98 µM (active), 1.58 µM (active) and 1.58 µM (active), respectively.

With `C=C(C)C(O)/C=C/c1ccccc1OC` (stereo not given), the Potency result in assay [1], in assay [3] and in assay [4] was “inactive” throughout. The activity change, positive = activation in assay [5] is -35.5% [at 11.4 µM] (inactive).

In the case of `CC1Cc2c(COc3ccccc3)nc3c(c2CO1)CN(CCOc1ccccc1)CC3` (stereo not given), the Potency result in assay [1], in assay [3] and in assay [4] was “inactive” in each case. Besides, the activity change, positive = activation in assay [5] is -42% [at 11.4 µM] (inactive).

As to `COc1cccc(C2C(C)CCC3C(=O)N(C)C(C(C)C)C(=O)N32)c1` (stereo not given), the Potency entry in assay [1], in assay [3] and in assay [4] was “inactive” throughout. The activity change, positive = activation in assay [5] is -59.1% [at 11.4 µM] (inactive).

As to `C=C/C1=C/Cc2ccccc2C(C[N+](=O)[O-])C(C(=O)OC)(C(=O)OC)C1` (stereo not given), the Potency entry in assay [1] and in assay [3] was “inactive” in each case. Further, the activity change, positive = activation in assay [5] is -46.3% [at 11.4 µM] (inactive).

As for `CC[C@@H](c1ccccc1)n1c(=O)n2n(c1=O)[C@H]1[C@H](O)[C@H]3O[C@@H]3/C(=N/OC/C=C(\C)CCC=C(C)C)[C@@H]1CC2`, the Potency result in assay [1] was “inactive”. Moreover, the activity change, positive = activation in assay [5] is -40.3% [at 11.4 µM] (inactive).

`COC(=O)NC(c1cccc(C)c1)C(C(C)=O)C(=O)OC` (stereo not given): the Potency entry in assay [1], in assay [3] and in assay [4] was “inactive” in each case. Further, the activity change, positive = activation in assay [5] was -34.6% [at 11.4 µM] (inactive).

As to `C=C(C)C(O)C(CC/C=C(\C)C(=O)OCC)OC` (stereo not given), the Potency entry in assay [1] and in assay [4] was “inactive” in each case. Further, the activity change, negative = inhibition in assay [2] was -25.2% [at 11.4 µM] (inactive).

Regarding `COC(=O)NC(c1ccccc1)C(C(=O)OC)C(=O)OC` (stereo not given), the Potency entry in assay [1] was “inactive”. Also, in assay [5], the activity change, positive = activation is -40.4% [at 11.4 µM] (inactive). Besides, the Potency in assay [3] was 7.9 nM (active).

For the compound `COC(=O)C1=C(C)N(Cc2ccccc2)c2c(C(=O)OC)c(C(=O)OC)c(C(=O)OC)c(=O)n2C1c1ccccc1` (stereo not given), the Potency entry in assay [1], in assay [3] and in assay [4] was “inactive” throughout. Further, in assay [5], the activity change, positive = activation is -58.7% [at 11.4 µM] (inactive) and -55.1% [at 11.4 µM] (inactive).
